Measurements from PubChem BioAssay (EPA / NIEHS).
Activity calls are given as the source filed them. Rule for the calls: active = hit-call score of the fitted dose curve at least 0.9, where 1 is the maximum; inactive = score below 0.9.

Columns and labels:
[1] = APR_HepG2_CellCycleArrest_24hr: Apredica 24-hour HepG2 Assay for Cell Cycle Arrest (AID 2282905); settings: imaging, actives raise or lower the signal;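 note: cell cycle arrest scored as ratio of 2N to 4N nuclear DNA content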
How it was run: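 Step one: dose HepG2 with test compounds, 0.39–200 uM, 0.5% DMSO, 24 hr. Step two: fix, permeabilize, stain nuclei with Hoechst 33342. Step three: image six fields per well at 20x, quantify DNA content, fit bidirectionally relative to DMSO.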

[2] = APR_HepG2_NuclearSize_24hr: Apredica 24-hour HepG2 Assay for Nuclear Size (AID 2282907); settings: high-content imaging, actives raise or lower the signal
How it was run: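 After fixation and permeabilization, 24-hr-treated HepG2 cells were stained with Hoechst 33342 and imaged on an ArrayScan (20x). Doses spanned 0.39–200 uM in duplicate. Nuclear diameter changes in either direction were fitted relative to 0.5% DMSO controls.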

[3] = APR_HepG2_CellLoss_24hr: Apredica 24-hour HepG2 Assay for Cell Loss (AID 2282908); settings: high-content imaging;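 for AC50: fit in both directions so a hit may be cell loss or gain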
How it was run: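 Duplicate wells received compound at ten concentrations (0.39–200 uM; final DMSO 0.5% v/v). After fixation with formaldehyde, nuclei stained with Hoechst 33342 were imaged at 20x. Loss or gain of cell count was fitted relative to DMSO controls.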

[4] = APR_HepG2_MicrotubuleCSK_24hr: Apredica 24-hour HepG2 Assay for Microtubule CSK Stabilty (AID 2282909); settings: HepG2 microtubule cytoskeleton imaging, actives raise or lower the signal
How it was run: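 Microtubule stability is scored from tubulin immunofluorescence in fixed HepG2 cells imaged at 20x. Cells receive ten compound concentrations up to 200 uM for 24 h; taxol and DMSO serve as positive and negative controls.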

[5] = APR_HepG2_MitoticArrest_24hr: Apredica 24-hour HepG2 Assay for Mitotic Arrest (AID 2282910); settings: high-content imaging, actives raise or lower the signal
How it was run: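 Treatment lasted 24 hr in the human HepG2 line at 0.39–200 uM, solvent held at 0.5% DMSO. Fixed cells were stained with Hoechst 33342 and anti-phospho-histone H3, imaged at 20x, and analysed by gain- or loss-of-signal fitting against DMSO.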

[6] = APR_HepG2_MitoMembPot_24hr: Apredica 24-hour HepG2 Assay for Mitochondrial Membrane Potential (AID 2282911); settings: imaging, actives raise or lower the signal
How it was run: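 Mitochondrial dye uptake (MitoTracker Red CMXRos, 250 nM, 30 min pre-fixation) in HepG2 after 24 hr compound exposure, 0.39–200 uM; ArrayScan images at 20x, activity fitted in both directions relative to DMSO.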

[7] = APR_HepG2_MitoMass_24hr: Apredica 24-hour HepG2 Assay for Mitochondrial Mass (AID 2282912); settings: high-content imaging, actives raise or lower the signal
How it was run: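 Readout: fluorescence of MitoTracker Red CMXRos (250 nM, added 30 min pre-fixation) in fixed HepG2 cells imaged by HCS. Exposure lasted 24 hr at 0.39–200 uM; increases and decreases were both fitted relative to DMSO.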

[8] = APR_HepG2_p53Act_24hr: Apredica 24-hour HepG2 Assay for p53 Activation (AID 2282913); settings: high-content imaging, actives raise or lower the signal;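 note: p53 protein immunofluorescence averaged per cell in HepG2 with Hoechst nuclei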
How it was run: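 Following 24 hr dosing of HepG2 at 0.39–200 uM, the cells undergo formaldehyde fixation, Triton permeabilization and multiplexed antibody labeling that includes p53 (Cy5). Signal from the imaging is referenced to DMSO solvent controls.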

[9] = APR_HepG2_CellCycleArrest_72hr: Apredica 72-hour HepG2 Assay for Cell Cycle Arrest (AID 2282914); settings: high-content imaging, actives raise or lower the signal
How it was run: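 Using multiplexed high-content imaging, HepG2 nuclei stained with Hoechst 33342 (2 ug/mL) were analysed for DNA content after fixation and permeabilization. Treatment lasted 72 hr across 0.39–200 uM in duplicate with final DMSO 0.5% v/v; DMSO served as negative control.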

[10] = APR_HepG2_CellLoss_72hr: Apredica 72-hour HepG2 Assay for Cell Loss (AID 2282915); settings: high-content imaging
How it was run: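 HepG2 cells were exposed for 72 hr to compounds at 0.39–200 uM (ten concentrations, duplicate) in 0.5% v/v final DMSO. Nuclei were stained with Hoechst 33342 after 3.7% formaldehyde fixation, imaged at 20x, and counted; fits bidirectional versus DMSO.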

Measured: AC50

Oc1ccc2c(c1)-c1ccccc1C2
inactive: [1] | [2] | [4] | [6]
active: [3] 100 µM | [5] 116 µM | [7] 111 µM | [8] 100 µM | [9] 124 µM

CC(C)CCO
inactive: all assays above

CCCCC(CC)COC(=O)c1ccc(C(=O)OCC(CC)CCCC)cc1 (stereo not drawn)
active: [9] 32.4 µM
inactive: all other assays above

CCC(C)(C)C(=O)O[C@H]1C[C@@H](C)C=C2C=C[C@H](C)[C@H](CC[C@@H]3C[C@@H](O)CC(=O)O3)[C@H]21
inactive: [2] | [4] | [9]
active: [1] 2.85 µM | [3] 123 µM | [5] 2.96 µM | [6] 105 µM | [7] 3.97 µM | [8] 89.3 µM

On1ccccc1=S
active: [8] 19.6 µM | [9] 8.36 µM
not listed: [10]
inactive: all other assays above

CCNc1ccccc1
not listed: [10]
inactive: all other assays above

Cc1[nH]cnc1C[C@H]1CCc2c(C)c3ccccc3n2C1=O
active: [1] 146 µM | [3] 55.7 µM | [8] 97 µM | [9] 69.7 µM
not listed: [10]
inactive: all other assays above

Nc1cccc(N)c1
inactive: all assays above

CC[C@H]1OC(=O)[C@H](C)[C@@H](O[C@H]2C[C@@](C)(OC)[C@@H](O)[C@H](C)O2)[C@H](C)[C@@H](O[C@@H]2O[C@H](C)C[C@H](N(C)C)[C@H]2O)[C@](C)(O)C[C@@H](C)C(=O)[C@H](C)[C@@H](O)[C@]1(C)O
inactive: all assays above

COc1ccc(/C=C/S(=O)(=O)NC(=O)c2ccc(C)cc2Cl)cc1
active: [1] 102 µM | [6] 14.7 µM | [10] 57.3 µM
inactive: all other assays above

CC(C)=CCC/C(C)=C/CO
active: [10] 81.1 µM
inactive: all other assays above

Cc1c(-c2cccnc2)c2ccccc2n1CCCCC(=O)O
inactive: all assays above

Cc1ccc(S(=O)(=O)O)cc1C
active: [10] 0.0391 µM
inactive: all other assays above

CC(=O)c1ccc2c(c1)[C@H](NC(=O)c1ccc(F)cc1)[C@@H](O)C(C)(C)O2
not listed: [3] | [10]
inactive: all other assays above

CCCCCCCCCCCCc1ccccc1
inactive: all assays above

O=C(NS(=O)(=O)/C=C/c1ccccc1)c1ccc(F)cc1Cl
not listed: [3] | [10]
inactive: all other assays above

O=c1n(CC2CO2)c(=O)n(CC2CO2)c(=O)n1CC1CO1 (stereo not drawn)
active: [1] 0.225 µM | [4] 24.4 µM | [5] 27.8 µM | [7] 50 µM | [8] 11.3 µM | [9] 0.224 µM
inactive: [2] | [6]

O=C(O)c1cc(N=Nc2ccc(S(=O)(=O)Nc3ccccn3)cc2)ccc1O
active: [6] 95.9 µM
inactive: all other assays above

COc1cccc(-c2ccc(/C=C\CN3CCCCCC3)cc2Cl)c1
inactive: [4] | [6]
active: [1] 87.1 µM | [2] 59.5 µM | [5] 28.5 µM | [7] 23.8 µM | [8] 30.8 µM | [9] 84.2 µM

CCN(C(=O)c1cc(C)cc(OC[C@H](C)Nc2ccncc2)c1)C(C)C
inactive: all assays above

CCc1cc(SCc2sc(-c3ccc(C(F)(F)F)cc3)nc2CN2CCN(c3ccc(OC)cc3)CC2)ccc1OCC(=O)O
active: [4] 48.5 µM | [5] 55.9 µM | [8] 84 µM
not listed: [3] | [10]
inactive: all other assays above

C1=CCCC=CCCC=CCC1
not listed: [3] | [10]
inactive: all other assays above
